Compounds with a hit are over-represented: about 19% of the library has one in this group of screens.
TDP1 cell CPT = qHTS for Inhibitors of human tyrosyl-DNA phosphodiesterase 1 (TDP1): qHTS in cells in presence of CPT | chicken DT40 Tdp1-/-;hTDP1 cells + 20 nM CPT, ATP luminescence, 48 h | Potency, µM (series often up to 46.2 µM), hits mostly inhibitors | hit rate 12% among 420,000; note: nearly all actives have a fitted effect of over 55% in size
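Chicken DT40 Tdp1-/- cells complemented with human TDP1, 400 cells/well, exposed to compounds plus 20 nM camptothecin for at least 48 h at 37 C; viability read as ATP content by CellTiter-Glo luminescence.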
TDP1 cell noCPT = qHTS for Inhibitors of human tyrosyl-DNA phosphodiesterase 1 (TDP1): qHTS in cells in absence of CPT | hit rate 15% among 420,000 | Potency, µM (highest dose often 46.2 µM), usual class: inhibitors | DT40 Tdp1-/- hTDP1 cells, no CPT, ATP luminescence, 48 h | AID 686978, 2013; note: nearly all actives have a fitted effect of over 55% in size
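Stably hTDP1-transfected Tdp1-null chicken DT40 cells were treated with library compounds minus camptothecin and grown for at least 48 hr at 37 °C, after which cellular ATP was quantified by luminescence.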
ELG1 repair inh = qHTS screen for small molecules that inhibit ELG1-dependent DNA repair in human embryonic kidney (HEK293T) cells expressing luciferase-tagged ELG1 | HEK293T ELG1-luciferase reporter, luminescence, 16 h; DNA damage induced by 5-fluorouridine | Potency, µM (doses to about 46.1 µM), actives largely listed as inhibitors | hit rate 2.3% among 330,000; note: nearly all actives have a fitted effect of over 55% in size
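DMSO vehicle served as the neutral condition. Each well held 2,000 cells given 5-fluorouridine plus compound; after 16 hr at 37 °C/5% CO2, ONE-Glo was added and luciferase measured 30 min later.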
Giardia killer = Small Molecules that selectively kill Giardia lamblia: qHTS; activity change, % at 7.66 µM, hits read low; Giardia lamblia trophozoite viability; AID 540267, 2011; hit rate 0.15% among 340,000; in the data active = activity change below about -80%; inconclusive = between about -30% and that limit;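 note: parasites exposed to compound for two days anaerobically before the ATP read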
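Media and compound were dispensed first, then trophozoites at 100 cells/well; plates sat 48 hrs at 37 deg C without oxygen before ATP luminescence reagent was added and read after 15-30 min at room temperature.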
IL-1B inflam inh = qHTS for Inhibitors of Inflammasome Signaling: IL-1-beta AlphaLISA Primary Screen. activity change, % at 57.5 µM. THP-1 LPS/ATP IL-1B secretion, AlphaLISA, 16 h; hits give low values. hit rate 4.7% among 360,000. AID 743279, 2014; in the data active = activity change below about -50%; inconclusive = mostly about -30% to -49%
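THP-1 cells pretreated 1 hr with compounds (up to 57.5 uM final), then stimulated with LPS (250 ng/mL final) plus ATP (1.25 mM final); secreted IL-1B measured by AlphaLISA after 16 hr, decreased signal indicating inhibition.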
TDP1 inh = qHTS Assay for Inhibitors of Tyrosyl-DNA Phosphodiesterase (TDP1) | Potency, µM (top dose mostly 130 µM), hits mostly inhibitors | Tyrosyl-DNA phosphodiesterase 1 (Homo sapiens), Q9NUW8 | hit rate 0.28% among 350,000 | recombinant TDP1, AlphaScreen DNA substrate cleavage; note: nearly all actives have a fitted effect of over 40% in size
Target sequence (Q9NUW8 whole entry, looked up): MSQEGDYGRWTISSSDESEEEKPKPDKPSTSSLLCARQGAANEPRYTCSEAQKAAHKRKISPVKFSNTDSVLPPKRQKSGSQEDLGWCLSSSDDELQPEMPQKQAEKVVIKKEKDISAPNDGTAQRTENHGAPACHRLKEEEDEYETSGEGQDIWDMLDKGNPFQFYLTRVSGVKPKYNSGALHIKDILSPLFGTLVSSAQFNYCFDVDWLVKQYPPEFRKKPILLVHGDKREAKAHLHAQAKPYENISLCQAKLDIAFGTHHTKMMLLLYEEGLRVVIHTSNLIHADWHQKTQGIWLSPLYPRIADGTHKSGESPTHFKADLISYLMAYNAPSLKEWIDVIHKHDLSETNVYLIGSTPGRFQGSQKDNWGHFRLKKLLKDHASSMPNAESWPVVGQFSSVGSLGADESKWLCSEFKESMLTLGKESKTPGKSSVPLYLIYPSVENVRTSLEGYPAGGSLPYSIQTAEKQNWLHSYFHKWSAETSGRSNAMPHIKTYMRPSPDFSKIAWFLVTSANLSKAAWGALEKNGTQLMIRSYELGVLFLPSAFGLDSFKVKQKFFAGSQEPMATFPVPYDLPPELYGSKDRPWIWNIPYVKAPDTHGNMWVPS
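AlphaScreen read-out: signal falls as enzyme removes the 3' tyrosine-FITC from a 5'-biotinylated DNA oligo (15 nM, 5 min, RT). Enzyme was E. coli-made recombinant Tdp1 at 1 nM, exposed to compound for 15 min beforehand; beads 10 ug/ml, 10 min.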
Numbers stand for hits. Unless noted, calls come from the whole dose curve; as a rule, active = well fitted curve in the direction sought with a large enough effect; inconclusive = small, poorly fitted or top-dose-only effect, or another doubt; inactive = no such curve, though single readings can be large; an effect the other way counts as inactive or inconclusive.

Results for CC(C)c1ccc(NC(=S)N2CCN(Cc3ccccc3)CC2)cc1 ?
TDP1 cell CPT: inconclusive; TDP1 cell noCPT: 26µM; ELG1 repair inh: inactive; Giardia killer: inactive; IL-1B inflam inh: inactive; TDP1 inh: inactive

What do the screens show for `C[C@H](NC(=O)C1CCN(S(=O)(=O)c2ccccc2)CC1)C(=O)NCc1cccnc1`?
TDP1 cell CPT: inactive; TDP1 cell noCPT: inactive; IL-1B inflam inh: inactive

Results for CCCOc1ccc(C(=O)N(Cc2ccc(N(C)C)cc2)CC2CCCO2)cc1 (stereo not given) ?
TDP1 cell CPT: inconclusive; TDP1 cell noCPT: inconclusive; TDP1 inh: inactive

Results for CCCc1cc(=O)[nH]c(Nc2cc(Cl)ccc2OC)n1 ?
TDP1 cell CPT: inactive; TDP1 cell noCPT: inactive; TDP1 inh: inactive

Results for CCc1ccccc1NCC(=O)Nc1ccc(Cl)c(C(F)(F)F)c1 ?
TDP1 cell CPT: 25.9µM; TDP1 cell noCPT: 16.4µM; ELG1 repair inh: inactive; Giardia killer: inactive; TDP1 inh: inactive

What do the screens show for `COCOCCn1cc(CN2CCS(=O)(=O)N(Cc3ccc(-c4cccc(CO)c4)cc3)C(CC(C)C)C2=O)nn1` (stereo not given)?
TDP1 cell CPT: inconclusive; TDP1 cell noCPT: inconclusive; IL-1B inflam inh: inactive

Results for CCOC(=O)C1CCCN(C(=O)C2CCN(c3nnc(C)c4c(C)n(-c5ccccc5)nc34)CC2)C1 (stereo not given) ?
TDP1 cell CPT: inconclusive; TDP1 cell noCPT: inconclusive; TDP1 inh: inactive

How did Cc1ccc(Cn2nnc3c(=O)[nH]c(C4CCN(S(=O)(=O)Cc5ccccc5)CC4)nc32)cc1 do in these assays?
TDP1 cell CPT: inconclusive; TDP1 cell noCPT: inconclusive; ELG1 repair inh: 15µM; Giardia killer: inactive; IL-1B inflam inh: inactive; TDP1 inh: inactive

How did COc1ccccc1NC(=O)C1=C(C)Nc2ncnn2C1c1ccc[nH]1 (stereo not given) do in these assays?
TDP1 cell CPT: inactive; TDP1 cell noCPT: inactive; TDP1 inh: inactive

How did CCOC(=O)c1c(C)nc(C)c(C(=O)OCC)c1-c1ccco1 do in these assays?
TDP1 cell CPT: inactive; TDP1 cell noCPT: inactive; ELG1 repair inh: inactive; Giardia killer: inactive; IL-1B inflam inh: inactive

What do the screens show for `COc1cc(CNC(C)C)c(Br)cc1OC1CCCC1`?
TDP1 cell CPT: inactive; TDP1 cell noCPT: inactive; ELG1 repair inh: inactive; Giardia killer: inactive; IL-1B inflam inh: inactive; TDP1 inh: inactive

Results for Cc1[nH]c2ccccc2c1C(=O)CSc1nc2ncc(Cl)cc2[nH]1 ?
TDP1 cell CPT: 13µM; TDP1 cell noCPT: inconclusive; ELG1 repair inh: inactive; Giardia killer: inactive; IL-1B inflam inh: inactive; TDP1 inh: inactive

What do the screens show for `COc1ccc(CNC(=O)Oc2ccccc2)cc1Cl`?
TDP1 cell CPT: inconclusive; TDP1 cell noCPT: 12µM; ELG1 repair inh: inactive; Giardia killer: inactive; IL-1B inflam inh: inactive; TDP1 inh: inactive

How did FC(F)(F)c1cccc(NC(=S)Nc2ccc(Cl)c(Cl)c2)c1 do in these assays?
TDP1 cell CPT: inconclusive; TDP1 cell noCPT: 13µM; ELG1 repair inh: inconclusive; Giardia killer: inactive; IL-1B inflam inh: -86.8; TDP1 inh: inactive

What do the screens show for `CCC(C)(C)NC(=O)C(c1ccc(C)cc1)N(Cc1ccco1)C(=O)Cn1nnc2ccccc21` (stereo not given)?
TDP1 cell CPT: inactive; TDP1 cell noCPT: inactive; ELG1 repair inh: inactive; Giardia killer: inactive; IL-1B inflam inh: inactive; TDP1 inh: inactive

What do the screens show for `O=[N+]([O-])c1cccc(-c2c(-c3ccccc3)ncc3ccc(F)cc23)c1`?
TDP1 cell CPT: 9.2µM; TDP1 cell noCPT: 8.2µM; ELG1 repair inh: inconclusive; Giardia killer: inactive; IL-1B inflam inh: inactive; TDP1 inh: inactive

High-throughput results deposited in PubChem BioAssay by National Center for Advancing Translational Sciences (NCATS).
